High-throughput results (PubChem BioAssay)
KCNQ2 inh – inhibitors of rat KCNQ2 potassium channel | O88943 | 1.1% of 310,000 active | AID 2156 | B-score at 10 µM | CHO-K1 KCNQ2, FluxOR thallium flux, 20 min; stronger effect = lower value;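 active = fluorescence ratio B-score at most minus 3 library SDs, with starting brightness B-score within 2 library SDs, cut at about -5.5 in these data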
KCNQ2 enhance – potentiators of rat KCNQ2 potassium channel; B-score at 10 µM; O88943; 0.54% of 310,000 active; CHO-K1 KCNQ2, FluxOR thallium flux fluorescence; stronger effect = higher value;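 active = fluorescence ratio B-score at least 3 SD of library B-scores, with initial fluorescence B-score within 3 of them, cut at about 5.3 in these data; same plate scores as AID 2156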;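 also: B-score of peak minus minimum over baseline fluorescence ratio after K+ and Tl+ stimulus; positive B-score means potentiation of KCNQ2 with more thallium influx and brighter signal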
KCNQ2 block conf – confirmation of rat KCNQ2 potassium channel inhibitors; shares compounds with KCNQ2 inh; KCNQ2-expressing cells, thallium flux, inhibition; stronger effect = lower value; activity change, negative = inhibition, % at 10 µM; 57% of 1,000 active; AID 493025;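 also: 0% = vehicle wells and values are ratio percent relative to vehicle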
KCNQ1 spec – selectivity of KCNQ2 inhibitors against human KCNQ1; shares compounds with KCNQ2 inh; KCNQ1-expressing cells, FluxOR thallium flux fluorescence; stronger effect = lower value; activity change, negative = inhibition, % at 10 µM; 15% of 1,000 active; AID 493026;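 active = activity change at least 3 SD of negative controls below their mean in both duplicate wells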;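 also: CHO cells stably transfected with KCNQ1 and depolarized by potassium stimulus; peak minus minimum fluorescence over baseline after thallium addition; 0% = vehicle negative control and -100% = blank without thallium stimulus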
Target sequence (P51787 whole entry, looked up): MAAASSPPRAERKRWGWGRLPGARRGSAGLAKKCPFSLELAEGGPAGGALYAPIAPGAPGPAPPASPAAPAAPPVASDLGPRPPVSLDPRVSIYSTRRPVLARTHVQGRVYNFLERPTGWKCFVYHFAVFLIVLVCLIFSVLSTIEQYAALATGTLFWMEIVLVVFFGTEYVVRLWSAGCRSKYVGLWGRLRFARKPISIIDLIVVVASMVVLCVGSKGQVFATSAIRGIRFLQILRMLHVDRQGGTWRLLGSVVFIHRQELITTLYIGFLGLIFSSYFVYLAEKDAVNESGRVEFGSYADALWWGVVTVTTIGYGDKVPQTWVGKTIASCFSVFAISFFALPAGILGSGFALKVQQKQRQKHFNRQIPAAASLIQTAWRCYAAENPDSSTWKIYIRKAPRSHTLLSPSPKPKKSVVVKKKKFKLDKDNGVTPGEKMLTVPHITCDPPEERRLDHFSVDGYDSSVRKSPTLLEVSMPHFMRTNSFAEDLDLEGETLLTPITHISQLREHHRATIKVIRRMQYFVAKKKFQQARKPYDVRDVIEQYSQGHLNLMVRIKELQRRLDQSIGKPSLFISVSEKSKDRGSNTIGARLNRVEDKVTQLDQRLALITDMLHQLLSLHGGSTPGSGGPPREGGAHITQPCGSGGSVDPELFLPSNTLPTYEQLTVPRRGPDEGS
CHO Tl ctr – activity in parental CHO cells lacking KCNQ2 | shares compounds with KCNQ2 inh | AID 493029 | thallium flux counter-screen; stronger effect = lower value | 14% of 1,000 active | activity change, % at 10 µM;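 also: 0% = vehicle negative controls with stimulus buffer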
KCNQ2 inh confirm – rat KCNQ2 inhibition confirmed by electrophysiology. KCNQ2-expressing cells, automated patch clamp current. 49% of 550 active. calls only at 10 µM. shares compounds with KCNQ2 inh
Active calls of the source: *; i = inactive; · = no result shown; + = active, no number. This is a sample that favours compounds with a hit; in the whole collection about 1.6% have one here. Unless noted, no rule for the calls is given here.

SMILES	KCNQ2 inh	KCNQ2 enhance	KCNQ2 block conf	KCNQ1 spec	CHO Tl ctr	others
CC(=O)N1CCc2cc(S(=O)(=O)NC(Cc3ccccc3)C(=O)O)ccc21 (centres undefined)	i	0.42	·	·	·
COc1ccccc1CNC(=O)OCc1nccnc1C(=O)Nc1ccc(Br)cn1	i	0.65	·	·	·
CCCc1cc(CN(C)C(=O)CC2C(=O)NCCN2Cc2ccccc2C)[nH]n1 (centres undefined)	i	·	·	·	·
COc1cc(N/C(N)=N/c2nc(C)cc(C)n2)c(OC)cc1Cl	i	0.2	·	·	·
CN(C)c1ccnc(N(Cc2ccccc2)Cc2ccccc2)c1C#N	-7.18*	-7.18	i	i	i
C=CCn1c(SCC(=O)c2cc(C)n(C(C)COC)c2C)nc2sc(C)c(C)c2c1=O (centres undefined)	-10.8*	-10.8	i	i	i
Cc1cc(-n2cc(Br)c(=O)[nH]c2=O)nc(-c2ccccc2)n1	i	·	·	·	·
COc1ccccc1N1C(=NC(=O)CCc2ccccc2)SC2CS(=O)(=O)CC21 (centres undefined)	i	·	·	·	·
O=C(NCCCc1ccc(F)cc1)C1CCC(=O)N(CCN2CCOCC2)C1 (centres undefined)	i	·	·	·	·
CCN1C(=O)CSC1=NC12CC3CC(CC(C3)C1)C2	-7.84*	-7.84	-32.0%*	-29.5%*	-30.0%*	KCNQ2 inh confirm=i
O=C1CSC(c2cccs2)N1c1ccccc1 (centres undefined)	i	0.72	·	·	·
Cc1ccc(NC(=O)c2cc(C)nc3ccccc23)cc1	i	0.37	·	·	·
CCn1c(SC(C)C(=O)NC2CCCc3ccccc32)nnc1-c1cccs1 (centres undefined)	-8.36*	-8.36	i	i	i
Cc1ccc(F)cc1NC(=O)c1c(-c2ccccc2)noc1C	-8.14*	-8.14	i	i	i
COc1cccc(N2CCN(c3ccc4nnc(CCC(=O)Nc5ccc(OC)c(OC)c5)n4n3)CC2)c1	i	·	·	·	·
CCCCCC(=O)Nc1cc(S(=O)(=O)N2CCOCC2)ccc1Oc1ccc(OCC)cc1	i	·	·	·	·
CSCCC(NC(=O)c1ccccc1Br)C(=O)N1CCCCCCC1 (centres undefined)	-9.58*	-9.58	-29.0%*	i	i	KCNQ2 inh confirm=+
Cc1c(C=O)c2ccccn2c1C(=O)c1cccc([N+](=O)[O-])c1	i	·	·	·	·
O=c1[nH]c(C2CCN(S(=O)(=O)c3ccccc3)CC2)nc2c1nnn2Cc1c(F)cccc1Cl	i	·	·	·	·
CCOc1cc(C)c(C(C)C)cc1S(=O)(=O)N1CC(C)OC(C)C1 (centres undefined)	i	0.1	·	·	·
Cc1ccc(NC(=O)CCc2ccc(C)o2)c(Br)c1	i	4.25	·	·	·
Nc1ccc(S(=O)(=O)Nc2nccc(/C=C/c3ccc(Cl)cc3Cl)n2)cc1	i	·	·	·	·
Oc1ccc2ccccc2c1C=Nc1ccccc1Br	i	·	·	·	·
Cc1nnc(SCC(=O)Nc2ccccc2)c2ccccc12	i	·	·	·	·
O=C(COc1ccccc1-c1ccccc1)N/N=C/c1cccc2ccccc12	-7.85*	-7.85	i	i	i
SMILES	KCNQ2 inh	KCNQ2 enhance	KCNQ2 block conf	KCNQ1 spec	CHO Tl ctr	others
COc1cc(C)nc(OCCNC(=O)COc2ccc(Cl)cc2C)n1	-7.52*	-7.52	i	i	i
CSCCC(NC(=O)COc1ccccc1)C(=O)N1CCCC(C(F)(F)F)C1 (centres undefined)	-6.98*	-6.98	i	i	i
Cc1cc(C)c(C)c(OCCN2CCOCC2)c1	i	0.71	·	·	·
CCc1ccc(NC(=O)CSc2nc(=O)n3cc(C)ccc3n2)cc1	i	2.01	·	·	·
Cc1onc(-c2ccccc2)c1C(=O)Nc1nc(-c2ccccc2)cs1	-7.24*	-7.24	i	i	i
CC(C)N(C(C)C)S(=O)(=O)c1ccc(NC(=O)c2cnccn2)cc1	i	0.2	·	·	·
COCCCN(C(=S)Nc1cc(Cl)cc(Cl)c1)C(C)c1ccncc1 (centres undefined)	i	0.36	·	·	·
COc1ccccc1CNCc1cc(Br)ccc1OC	i	0.87	·	·	·
CCc1nnc(NC(=O)CCC(=O)N2CCN(c3cc(Cl)ccc3C)CC2)s1	i	0.17	·	·	·
CC(Sc1nnc(-c2cccs2)n1Cc1ccccc1)C(=O)NCc1ccc2c(c1)OCO2 (centres undefined)	-9.78*	-9.78	i	i	i
C=C[C@]1(C)C=C2CCC3[C@](C)(CCC[C@@]3(C)C(=O)O)C2CC1 (some centres undefined)	i	·	·	·	·
C=CCn1c(=O)c(C(=O)NCc2ccccc2Cl)c(O)c2ccccc21	-7.08*	-7.08	i	i	i
CCCCN(CC)CCNC(=O)c1cc2c(-c3ccc(Cl)cc3)nn(C)c2s1	-8.41*	-8.41	-35.0%*	i	i	KCNQ2 inh confirm=i
CCc1ccc(S(=O)(=O)NCCc2csc(-c3ccccc3)n2)s1	i	·	·	·	·
O=C(Nc1cccc2ccccc12)c1nn(C23CC4CC(CC(C4)C2)C3)cc1[N+](=O)[O-]	-9.06*	-9.06	-29.0%*	i	i	KCNQ2 inh confirm=+
O=C(c1ccc(-c2ccccc2Cl)o1)N1CCN(S(=O)(=O)c2cccs2)CC1	i	·	·	·	·
Cc1cc(Cl)c(OCCCNC2CCCC2)c(Br)c1	i	2.86	·	·	·
Cc1ccccc1C(=O)NC1CCN(CC(=O)N2CCCCC2C)CC1 (centres undefined)	i	·	·	·	·
Cc1onc(-c2ccccc2)c1C(=O)Nc1nc(-c2cc(F)ccc2F)cs1	i	·	·	·	·
Cc1ccc(Sc2nc(C)c([N+](=O)[O-])c(C)c2C#N)cc1	i	·	·	·	·
O=C(c1sccc1Cl)N1CCN(Cc2ccc3c(c2)OCO3)CC1	i	·	·	·	·
Cc1ccc2nc(-c3ccccc3)cc(C(=O)N3CCc4ccccc4C3)c2c1	-8.32*	-8.32	i	i	i
COc1ccc(CCNCc2c(OC)ccc3ccccc23)cc1OC	i	0.43	·	·	·
CN(C)C(CNC(=O)c1ccc(-c2ccccc2)cc1)c1ccccc1 (centres undefined)	-6.63*	-6.63	i	i	i
CC1CCN(C(=O)c2cc3nc(-c4ccccc4)cc(-c4ccccc4)n3n2)CC1	-7.84*	-7.84	-35.0%*	i	i	KCNQ2 inh confirm=i
SMILES	KCNQ2 inh	KCNQ2 enhance	KCNQ2 block conf	KCNQ1 spec	CHO Tl ctr	others
CCOc1ccc(-c2cnc(NCc3cccc4ccccc34)n2CCOC)cc1	-9.71*	-9.71	i	i	i
O=S1(=O)CCOC[C@H](c2ccccc2)N1Cc1ccccc1F	i	·	·	·	·
Nc1ccc(N=Nc2ccccc2O)c(N)c1	i	0.67	·	·	·
Cc1ccc(NC(=O)COc2cccc(C)c2C)cc1S(=O)(=O)N1CCCCCC1	-8.75*	-8.75	-36.0%*	-31.5%*	-24.0%*	KCNQ2 inh confirm=i
Cc1cc(-c2nnc(CCC(=O)NCc3cc(F)cc(C(F)(F)F)c3)o2)no1	i	1.46	·	·	·
Cc1ccc(C(=O)NCCCNC(=O)Cc2ccccc2)cn1	i	0.87	·	·	·
CCCN(CC(=O)Nc1ccccc1C)C(=O)c1ccc(COc2ccccc2)cc1	i	·	·	·	·
CN(c1ccccc1C(=O)NCc1ccccc1Cl)S(=O)(=O)c1ccccc1	-10.1*	-10.1	i	i	i
